About 83,000 compounds went through this panel and 20% of them were active in at least one assay; those are over-represented in the sample as a whole.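 Assay: single dose, 48 h. Readout: percent growth (0 = no net growth; negative = cell death). Active: <10.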 Unmarked numbers belong to inactive results. Active and inactive are the calls of the source.
Test system: MDA-MB-468 breast
Experiment: NCI-60 one-dose screen, 48 h (100 = growth as untreated, 0 = no growth, -100 = all killed)
Details: 10 µM unless noted

| Compound | growth |
| --- | --- |
| CC(=O)Oc1ccc(N2C(=O)C(Cl)=C(Nc3cccc(C(F)(F)F)c3)C2=O)cc1 | 96.1% |
| COC(=O)c1c2c(c(C)[n+]([O-])c1C)C(=O)C(NCc1ccc(F)cc1)=CC2=O | -9.79% (active) |
| COc1ccc(/C=C2\COc3ccc(O)cc3C2=O)c(OC)c1OC | 48.8% |
| N#CC1=CC2CN(Cc3ccccc3)C1C1C(=O)N(c3ccccc3)C(=O)C21 (stereo not drawn) | 93.8% |
| O=C(c1ccc(OCCN2CCCCC2)cc1)c1c(-c2ccc(O)cc2)sc2cc(O)ccc12 | 57.7% |
| O=S(=O)(O)c1cccc(Nc2ccc3ccccc3c2)c1 | 105% |
| Nc1ncnc2c1ccn2-c1cccc(NC(=O)c2ccc(N3CCOCC3)c(C(F)(F)F)c2)c1 | 40.3% |
| N[C@@H](Cc1ccccc1)[C@@H](O)C(=O)NCc1ccc(F)cc1 | 114% |
| CCOC(=O)/C=C/c1c(C)[nH]c(=O)[nH]c1=O | 72.8% |
| CS(=O)c1nccc(-c2c(-c3ccc(F)c(OCc4ccc(F)cc4)c3)nc3sccn23)n1 (stereo not drawn) | -69.4% (active) |
| Clc1ccc2nc3nc4ccc[nH]c4cc3c2c1 | -31.5% (active) |
| CC(C)C1=C[C@@]23CC[C@H]4[C@](C)(COCCC#N)CCC[C@]4(C)[C@H]2C[C@@H]1[C@@H]1[C@H]3[C@@H](OCCC#N)CC[C@@H]1OCCC#N | -4.51% (active) |
| O=C(N=Nc1c(O)[nH]c2ccccc12)Nc1ccc(Br)cc1 | 70.5% |
| Cn1cc(-c2csc(-c3c[nH]c4ccccc34)n2)c2cccnc21 | -22% (active) |
| COc1cc(-c2nn(-c3ccc(NC(=O)c4ccc(Cl)c(Cl)c4)cc3)cc2-c2ccncc2)ccc1Cl | 78.3% |
| O=C(N/N=C/c1c(Cl)cccc1Cl)c1ccccc1Nc1ccnc(C(F)(F)F)c1 | 53.5% |
| COc1ccc(C(=O)Nc2cccc(C3CC(=O)c4c(cc(OC)c(OC)c4OC)O3)c2)cc1 (stereo not drawn) | -2.79% (active) |

| Compound | growth |
| --- | --- |
| COc1ccc2[nH]cc(-c3nc(-c4c[nH]c5ncccc45)cs3)c2c1 | 39.1% |
| CCCSc1nc(N)nc2nc[nH]c12 | 113% |
| COc1ccc(C2CC(n3nnnc3-c3ccccc3)=NN2)cc1 (stereo not drawn) | 64.5% |
| CCOC(=O)C#Cc1c(C(=O)OCC)nnn1[C@@H]1O[C@H](COC(C)=O)[C@@H](OC(C)=O)[C@H]1OC(C)=O | 61.5% |
| Cc1nc(Nc2cccc(NC(=O)Nc3ccc(Cl)cc3)c2)c2ccccc2n1 | 75% |
| O=C(CN1CCN(c2cccc(Cl)c2)CC1)N1CCN(c2nnc(-c3ccc(Cl)cc3)c(-c3ccc(Cl)cc3)n2)CC1 | 97.5% |
| CC(=O)O[C@H]1CC[C@]2(C)[C@H]3CC=C4[C@@H]5CC(C)(C)CC[C@]5(C(=O)N5CCN(CCC#N)CC5)CC[C@@]4(C)[C@]3(C)CC[C@H]2C1(C)C | 32.2% |
| CCc1nc2cc(F)c(/C=C/C(=O)NO)cc2c(=O)n1CCc1ccccc1 | 4.28% (active) |
| CC1(C)NCCC[C@]2(C)[C@H]3CC=C4[C@@H]5C[C@@](C)(CO)CC[C@]5(C)CC[C@@]4(C)[C@]3(C)CC[C@@H]12 | 67.6% |
| Cc1cccc(C[C@H](NC(=O)Nc2ccc(Cl)cc2F)C(=O)N[C@@H]2C(=O)N3C[C@H](O)C[C@H]3C(=O)N3CCN(C)C[C@H]3C(=O)N[C@@H](C)C(=O)N3C[C@H](C)C[C@H]3C(=O)O[C@H]2C)c1 | 15.7% |
| CCN1CCN(c2nc(NNC(=O)c3ccc(OC)cc3)nc(N3CCN(C(c4ccccc4)c4ccccc4)CC3)n2)CC1 | 10.7% |
| CCOC(=O)/C=C1\S/C(=N\Nc2ccc([N+](=O)[O-])cc2[N+](=O)[O-])N(Cc2ccccc2)C1=O | 84.2% |
| Fc1cccc(-c2nc(-c3c[nH]c4ncccc34)cs2)c1 | 29.4% [100 µM] |
| C#C[C@]1(O)CC[C@H]2[C@@H]3CC=C4c5sc(Nc6cc(Cl)ccn6)nc5CC[C@]4(C)[C@H]3CC[C@@]21C | 28.6% |
| CC[C@H](Nc1ncnc(N)c1C(N)=O)c1nc2cccc(NCc3ccc(C(=O)NO)cc3)c2c(=O)n1-c1ccccc1 | 32.2% |
| O=C(Nc1ccc(Nc2ccncc2)cc1)c1ccc(Nc2ccnc3ccc([N+](=O)[O-])cc23)cc1 | 83.4% |
